Experimental data: PubChem BioAssay AID798 (PCMD, 2007)
Among all 220,000 compounds or so, about 300 (0.14%) were called active. The sample as a whole holds a higher share of actives than the screen did. Values without a mark were called inactive.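 The calls were made as follows: active = inhibition of at least 40%; inactive = inhibition below 40%.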

molecular target: Coagulation factor XI (Homo sapiens) (UniProt P03951); assay: human FXIa protease inhibitors, primary screen, biochemical, 1536-well (AID 798); conditions: purified FXIa, Boc-Glu-Ala-Arg-AMC fluorogenic substrate; at 5 µM; stronger effect = higher value;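 also: fluorescence of freed AMC excited at 355 nm; 0% = enzyme without compound and 100% = no enzyme blank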
Sequence (P03951 19-387 limits assumed): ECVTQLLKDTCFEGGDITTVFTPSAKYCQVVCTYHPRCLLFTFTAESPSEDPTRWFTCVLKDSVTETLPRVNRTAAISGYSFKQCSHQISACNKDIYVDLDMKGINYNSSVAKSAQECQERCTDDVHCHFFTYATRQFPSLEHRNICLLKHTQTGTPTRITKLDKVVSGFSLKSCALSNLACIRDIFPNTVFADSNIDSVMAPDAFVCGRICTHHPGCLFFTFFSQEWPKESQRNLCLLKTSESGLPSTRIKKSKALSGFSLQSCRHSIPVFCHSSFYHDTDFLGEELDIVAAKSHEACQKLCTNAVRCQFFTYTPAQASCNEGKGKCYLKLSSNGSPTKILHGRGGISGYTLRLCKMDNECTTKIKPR
Sequence (P03951 388-625 limits assumed): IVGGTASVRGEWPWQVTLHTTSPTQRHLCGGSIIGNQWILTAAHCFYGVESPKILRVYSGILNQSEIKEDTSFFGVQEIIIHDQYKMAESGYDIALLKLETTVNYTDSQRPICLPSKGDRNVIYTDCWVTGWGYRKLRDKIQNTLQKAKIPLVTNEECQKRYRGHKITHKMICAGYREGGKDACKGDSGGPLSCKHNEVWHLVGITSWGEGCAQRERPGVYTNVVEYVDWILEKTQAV

Compound | inhibition
CC(NC(=S)NNS(=O)(=O)c1ccc(C(C)(C)C)cc1)c1ccccc1 (stereo unspecified) | -2.57%
CN(CC(=O)Nc1ccc(F)cc1)CC(=O)Nc1ccc(Cl)c(S(=O)(=O)N2CCOCC2)c1 | 0.07%
Cc1cc(C)nc(-n2ncc3c2CC(c2ccc(C(C)C)cc2)CC3=O)n1 (stereo unspecified) | 4.85%
Cc1nc(N)[nH]c(=O)c1Oc1cccc(C(F)(F)F)c1 | -2.42%
O=C(CC(NC(=O)c1ccccc1)c1ccccc1)Nc1ccc(F)c(F)c1 (stereo unspecified) | -2.03%
Cc1ccccc1CN1C[C@@H]2C[C@@H](c3ccc4nsnc4c3)N3CCC[C@@]23C1=O | 2.82%
CN1CCCN(C(=O)C2CCCCC2)CC1 | -3.43%
C=CCN(C(=O)Nc1ccc2c(c1)nc(C)n2C)c1ccccc1 | 26.2%
CC(C)OP(=O)(OC(C)C)C(Nc1ccccc1)c1cccc([N+](=O)[O-])c1 (stereo unspecified) | 2.9%
Cn1c(SCC(=O)N2CCOCC2)nnc1-c1ccc2ncccc2c1 | 4.39%
Cn1cnc(S(=O)(=O)Nc2ccc3c(c2)OCCO3)c1 | 3.26%
C[C@H](NC(=O)c1nc[nH]c1C(=O)N[C@@H](C)C(=O)OC(C)(C)C)C(=O)OC(C)(C)C | 1.92%
S=c1nc2ccccc2c2nc(-c3cccnc3)[nH]n12 | -1.46%
CN(C)C(=S)Nc1ccc(Br)cc1Cl | 1.74%
CCOC(=O)c1nn(-c2ccccc2F)c2nc(Nc3ccccc3)cc(=O)n12 | -3.73%
CCCCOc1ccc(C(=O)N/C(=C/C=C/c2ccccc2)C(=O)N2CCOCC2)cc1 | 5.26%
O=C(CCN1CCN(C/C=C/c2ccccc2)CC1)Nc1cccc(F)c1 | -3.15%
C/C(Cc1ccccc1)=N\NC(=O)CNC(=O)c1ccccc1Cl | 56.6% (active)
COc1cc(-c2nnn(CC(=O)NCc3ccccc3)n2)cc(OC)c1OC | 3%
CN1CCc2ccccc2C1Cc1ccccc1NC(=O)c1sc2ccccc2c1Cl (stereo unspecified) | 2.33%
CN(c1ccccn1)c1ncnc2[nH]ncc12 | -2.65%
